Source: PubChem (several laboratories)
An excerpt weighted towards active compounds, which were near 5.4% of everything screened.
ALR inh: blocks human ALR sulfhydryl oxidase activity | P55789 | purified ALR, DTT oxidation, H2O2 HRP-luminol luminescence | inhibition, % (test concentration not listed) | 290,000 tested, 3.8% active | AID 485317;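 active means mean replicate inhibition above about 79%, with every replicate also reaching it, limit read from the data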
Target sequence (P55789 whole entry, looked up): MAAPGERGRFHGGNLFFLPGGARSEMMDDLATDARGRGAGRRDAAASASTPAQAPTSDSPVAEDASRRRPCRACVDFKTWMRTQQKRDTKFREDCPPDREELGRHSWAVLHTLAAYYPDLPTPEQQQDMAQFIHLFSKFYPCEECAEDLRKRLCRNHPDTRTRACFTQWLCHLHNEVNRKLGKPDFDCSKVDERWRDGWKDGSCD
CSC inhib: cancer stem cell inhibition; cancer stem cell-like cells viability, luminescence; inhibition, % at 7.5 µM; 300,000 tested, 1.1% active; in the data active means inhibition above about 75%; tested in HMLE shEcad cells
PP1 inh: counter-screen for PP5 inhibitors: inhibitors of human PP1-alpha; inhibition, % at 6.7 µM; AID 2235; 320,000 tested, 0.9% active; purified PP1alpha, OMFP fluorescence; P62136;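 active means inhibition above the mean inhibition of all tested compounds plus 3 SD, computed separately for each screening campaign, cut at about 15% in these data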
Target sequence (P62136 whole entry, looked up): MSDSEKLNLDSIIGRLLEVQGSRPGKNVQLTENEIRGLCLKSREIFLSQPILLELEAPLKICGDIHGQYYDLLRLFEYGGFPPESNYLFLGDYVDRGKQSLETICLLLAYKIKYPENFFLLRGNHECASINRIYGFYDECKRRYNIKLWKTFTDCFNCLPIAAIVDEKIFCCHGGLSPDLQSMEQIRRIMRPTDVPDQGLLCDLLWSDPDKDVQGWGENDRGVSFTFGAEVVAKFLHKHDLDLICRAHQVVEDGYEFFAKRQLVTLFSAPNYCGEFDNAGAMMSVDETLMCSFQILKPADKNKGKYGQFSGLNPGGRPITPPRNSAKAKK
Calb FLC: affects C. albicans growth with fluconazole. C. albicans CaCi-2 (fluconazole-resistant clinical isolate) + fluconazole, Alamar Blue growth, 48 h. growth inhibition, % (no concentration beside the values). 300,000 tested, 0.57% active. AID 1979;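 active means growth inhibition above about 58% in most replicates, limit read from the data, passing the limit was not always enough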;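 further: all wells also contain fluconazole at 8 µg/ml as a sub-toxic cotreatment; 0% = median of DMSO wells and 100% = median of geldanamycin control wells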
PP5 primary: PP5 (human) phosphatase inhibition | P53041 | purified PP5c, OMFP substrate fluorescence | inhibition, % at 6.7 µM | 320,000 tested, 0.18% active | AID 1987;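 active means inhibition above the campaign's mean inhibition across all tested compounds plus 3 SD, cut at about 9.5% in these data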;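 further: 0% = DMSO only and 100% = 100 µM cantharidin control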
* = called active by the depositor; ? = inconclusive; . = not tested or not shown.

SMILES	ALR inh	CSC inhib	PP1 inh	Calb FLC	PP5 primary
COc1cc(NC(=O)c2cnc(N)o2)cc(C(=O)Nc2cccc(C(F)(F)F)c2)c1	-15	-4	4	-1	5
Cn1c(CSCc2ccc(Cl)cc2)n[nH]c1=S	94*	-6	-1	18	5
O=C(Nc1ccc(Cl)cc1)Nc1nnc(-c2ccncc2)s1	-30	91*	-1	6	3
CCN(CC(=O)Nc1cccc(S(=O)(=O)N(C)c2ccccc2)c1)Cc1ccccc1	-1	.	7	.	3
COc1ccc(Nc2cc(C)c3ccc(O)cc3n2)cc1	99*	33	3	-6	1
CC(C)(C)c1ccc(Oc2ccc(NC(=O)c3cccs3)cn2)cc1	-2	84*	3	-3	3
C#CCOCCOCCOCCNc1nc(N2CCN(C(=O)[C@H](CCCCN)n3cc([C@@H](N)CC(C)C)nn3)CC2)nc(N2CCN(C(=O)[C@H](Cc3cc4ccccc4[nH]3)n3cc([C@@H](N)Cc4ccc(O)cc4)nn3)CC2)n1	.	5	17*	6	4
O=C(CN1C(=O)NC2(CCCCC2)C1=O)Nc1ccc2c(c1)OCCCO2	.	-11	-1	.	1
CCC(=O)NC(C)C(c1cccs1)N1CCN(c2ccccc2)CC1 (stereo not drawn)	99*	.	-4	1	-2
CCc1cccc(NC(=O)CC2SC(N3CCCC3)=NC2=O)c1 (stereo not drawn)	-3	-14	.	.	.
Nc1nc(-c2ccc(Oc3ccccc3)cc2)cs1	99*	26	5	13	4
CCNS(=O)(=O)c1ccc(CCC(=O)Nc2ccc3c(c2)OCO3)cc1	-7	-12	-4	-9	0
O=c1[nH]c(CN2CCN(c3ccccn3)CC2)nc2c(Br)cc(Br)cc12	4	81*	-7	14	0
O=C(NCCN1CCN(c2cccc(Cl)c2)CC1)C1CCCN(S(=O)(=O)c2cnc[nH]2)C1 (stereo not drawn)	96*	-2	-1	.	4
COc1ccc(NC2CCCN(C(=O)CSc3ccccc3)C2)cc1OC (stereo not drawn)	-16	-11	1	15	5
COc1cc(OC)c(C(=O)Nc2ccc3ccccc3c2)cc1OC	-4	-2	1	13	1
Cc1ccc(N2C(=O)CC(c3c[nH]c4ccccc34)C2=O)cc1 (stereo not drawn)	-11	-2	1	4	3
Cn1c(/C(C#N)=C/c2ccncc2)nc2ccccc21	3	-4	-4	.	0
COc1ccc(CNC(=O)[C@@H]2CC=C[C@@H]3CCN(C4CCCCC4)C(=O)[C@@H]32)cc1	-11	-1	-1	4	3
C=CCNC(=S)N/N=C(\C)c1cccc(OC)c1	.	-5	2	-2	1
Cc1cc(Cc2cc(C)c(N)cc2C)c(C)cc1N	97*	-14	-2	-12	3
CCOc1ccc(-n2ccnc(SCC(=O)Nc3ccc(OC)cc3OC)c2=O)cc1	.	10	-2	37	-1
COc1ccc(NC(=O)CSc2ccc(-c3ccco3)nn2)cc1	-1	-6	2	-3	3
Cc1ccccc1NS(=O)(=O)c1ccc(NC(=O)c2ccco2)cc1	-1	-14	-3	0	2
CC(NC(=O)C(=O)N1CCOCC1)C(c1cccs1)N1CCN(c2ccccc2)CC1 (stereo not drawn)	98*	-1	-5	23	1
SMILES	ALR inh	CSC inhib	PP1 inh	Calb FLC	PP5 primary
N#Cc1c(-c2cccs2)cc(-c2cccnc2)nc1N	-7	-8	6	31	1
O/N=C/c1cccn1-c1ccc(O)cc1	99*	-7	-1	?	-1
COc1ccc2cc1Oc1ccc(cc1)C[C@H]1c3c(cc(OC)c4c3Oc3c(ccc5c3[C@H](C2)N(C)CC5)O4)CCN1C	-3	105*	.	.	.
CCCc1c(C(=O)NNc2ccc(C)cc2)cnn1-c1ccccc1	43	93*	0	-6	1
CC1CCN(S(=O)(=O)c2ccc(NC(=O)Cn3nnc(-c4ccccc4)n3)cc2)CC1	-3	7	17*	-14	1
O=C(CSc1nc(O)cc(=O)n1C1CCCC1)Nc1cccc(Cl)c1Cl	99*	.	14	3	-1
CCn1c(CN2c3ccccc3Sc3ccccc32)n[nH]c1=S	98*	-3	-2	-17	4
Cc1ccc(-c2nc(CS(=O)CC(=O)NC(C)CCc3ccccc3)c(C)o2)cc1 (stereo not drawn)	93*	10	-4	0	0
CC(C)CC(=O)O/N=C1\C(=O)N(c2ccccc2)c2ccccc21	-1	2	-1	-17	3
c1ccc(-c2onc(-c3ccco3)c2-c2ccc3[nH]ccc3c2)cc1	-8	120*	-3	4	5
c1ccc2[nH]c(-c3cscn3)nc2c1	-9	-1	0	.	0
COc1cc(/C=N/NC(=O)c2cccc(N3CCCC3=O)c2)ccc1O	100*	12	2	8	-1
COc1ccc([C@@H]2CC(=O)c3c(O)cc(O[C@@H]4OC(CO[C@@H]5OC(C)[C@H](O)[C@H](O)C5O)[C@@H](O)[C@@H](O)C4O)cc3O2)cc1O (stereo partly drawn)	6	1	-1	-8	0
CCOC(=O)c1ccc2ncc(C(=O)OCC)c(NCCN3CCOCC3)c2c1	-9	-7	1	0	1
CCOc1ccc2c(c1)C(C)=CC(C)(C)N2S(=O)(=O)c1ccc(C)cc1	.	.	.	113*	.
COc1cc2c(c(OC)c1)C(c1ccncc1)CC(=O)N2 (stereo not drawn)	-6	-3	-1	.	-2
COc1cccc(/C=C/C(=C2/C(=O)N(c3ccccc3)N=C2C)c2ccc(Br)cc2)c1OC	-4	76*	-2	?	-1
Cc1cc(Nc2ccccc2)nc2cc(O)ccc12	96*	5	6	-5	1
Cc1cccc(Nc2nc(N)c([N+](=O)[O-])c(N3CC(C)CC(C)C3)n2)c1 (stereo not drawn)	24	105*	4	2	6
COc1cccc(CNC(=O)CCNC(=O)Cn2ccc3ccccc3c2=O)c1	.	4	-2	-8	1
CC(NCC(O)COCCC12CC3CC(CC(C3)C1)C2)c1ccccc1 (stereo not drawn)	-26	105*	12	19	0
Nc1ccc(N2CCN(c3ccc(Cl)c(Cl)c3)CC2)cc1	58	92*	3	-3	4
CCCn1nnnc1SCC(=O)NCc1ccccc1	-4	5	-5	0	0
CC(=O)Nc1ccc2c(c1)C(=O)c1ccccc1C2=O	-26	8	0	17	2
